This is an account of results in article PMC4336329 (PLoS ONE, 2015).

Hit rate of the full screen: of about 310,000 compounds, about 14,000 (4.5%) showed an effect of 50% or more. The effect is printed as a negative number. Many of the other results were omitted from the sample, so strong results are more common in it than they were.
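Also: peak tail current of the secondary pulse compared with the same well before compound.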

Sequence of human ether-à-go-go-related gene (hERG) potassium channel (Q12809 whole entry, looked up): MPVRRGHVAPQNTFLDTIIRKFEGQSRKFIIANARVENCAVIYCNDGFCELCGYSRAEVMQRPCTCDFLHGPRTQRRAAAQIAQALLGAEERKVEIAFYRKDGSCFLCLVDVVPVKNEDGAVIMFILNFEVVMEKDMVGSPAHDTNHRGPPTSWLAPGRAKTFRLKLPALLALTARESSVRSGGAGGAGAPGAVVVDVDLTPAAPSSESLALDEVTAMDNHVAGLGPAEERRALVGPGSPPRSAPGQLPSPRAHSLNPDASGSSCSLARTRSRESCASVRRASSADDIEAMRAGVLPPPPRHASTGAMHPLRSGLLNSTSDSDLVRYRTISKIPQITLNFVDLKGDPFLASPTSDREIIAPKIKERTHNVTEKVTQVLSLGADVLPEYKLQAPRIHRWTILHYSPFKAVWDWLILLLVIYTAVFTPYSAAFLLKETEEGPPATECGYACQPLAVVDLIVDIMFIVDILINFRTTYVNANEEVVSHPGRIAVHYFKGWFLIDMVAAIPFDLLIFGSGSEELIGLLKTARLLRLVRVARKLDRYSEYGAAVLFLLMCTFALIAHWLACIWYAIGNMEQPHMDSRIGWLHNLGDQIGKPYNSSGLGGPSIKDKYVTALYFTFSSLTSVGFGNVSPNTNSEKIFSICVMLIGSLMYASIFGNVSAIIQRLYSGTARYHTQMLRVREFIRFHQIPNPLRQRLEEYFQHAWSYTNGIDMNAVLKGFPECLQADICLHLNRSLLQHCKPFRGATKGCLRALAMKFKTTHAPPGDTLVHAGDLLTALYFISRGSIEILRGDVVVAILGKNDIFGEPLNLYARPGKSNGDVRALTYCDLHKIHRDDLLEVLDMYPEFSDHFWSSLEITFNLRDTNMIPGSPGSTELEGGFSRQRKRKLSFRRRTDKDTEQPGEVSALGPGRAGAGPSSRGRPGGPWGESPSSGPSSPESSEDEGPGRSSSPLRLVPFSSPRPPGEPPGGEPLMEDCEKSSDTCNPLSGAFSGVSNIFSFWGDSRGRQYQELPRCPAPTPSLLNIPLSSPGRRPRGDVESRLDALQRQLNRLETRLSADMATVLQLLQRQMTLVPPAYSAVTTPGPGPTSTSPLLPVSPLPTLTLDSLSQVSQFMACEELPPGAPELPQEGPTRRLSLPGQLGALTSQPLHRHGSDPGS

The test addresses human ether-à-go-go-related gene (hERG) potassium channel (human, UniProt Q12809). Description: primary screen, population patch clamp on CHO cells stably expressing hERG; higher = less effect of the substance.
As for `O=[N+]([O-])c1ccc(/C=N/Nc2cc(Cl)nc(-c3ccccc3)n2)cc1`, the “hERG current change (%, negative = inhibition) at 10uM” value is on record as 2.34%.
Under `Cc1nn(-c2ccccc2)c(C)c1/C=N\NS(=O)(=O)c1ccc(Cl)cc1` stands -17.7%; under `Cc1ccc(CN2CCN(Cc3nc(C(C)C)cs3)CC2CCO)cc1` (stereo not shown), -68.5%.
Regarding `COc1ccc(-c2nc(CS(=O)CC(=O)NCc3cccnc3)c(C)o2)cc1OC` (stereo not shown), the “hERG current change (%, negative = inhibition) at 10uM” value is recorded as -2.9%.
In the case of `O=C1c2ccccc2-c2c1cccc2C(=O)N1CCCCC1` it was -22.3%.
In the case of `CCCn1c(O)c(/C=C2\C=NN=C2c2ccccc2)sc1=S`, the “hERG current change (%, negative = inhibition) at 10uM” value was 7.93%.
With `COCCCNC(=O)CSC1=Nc2ccccc2C2=NC(c3ccccc3)C(=O)N12` (stereo not shown), the “hERG current change (%, negative = inhibition) at 10uM” value turned out to be -22.2%.
Turning to `O=C(NCCNc1nccc(C(F)(F)F)n1)c1cccs1`, the “hERG current change (%, negative = inhibition) at 10uM” value is reported as -11.3%.
Under `COc1ccc2c(COC(=O)CNC(=O)C34CC5CC(CC(C5)C3)C4)cc(=O)oc2c1` stands -31.4%; under `Cc1ccc(N2C(=O)C3C(C2=O)C(C(=O)c2ccc(Cl)cc2)N2CCCC32)cc1` (stereo not shown), 2.31%; under `CCOc1ccc(NC(=O)c2ccc(Br)o2)c([N+](=O)[O-])c1`, 5.5%.
`COC(=O)c1cnc(SCc2ccc([N+](=O)[O-])cc2)n1C`: the “hERG current change (%, negative = inhibition) at 10uM” value is -32%.
For `C=CCn1c(CCNC(=O)c2cccs2)nnc1SCC(=O)c1ccc(Cl)cc1`, the “hERG current change (%, negative = inhibition) at 10uM” value was -38.5%.
Take `Cc1ccc2cc(C(c3nnnn3C3CCCC3)N(Cc3cccnc3)Cc3ccco3)c(=O)[nH]c2c1` (stereo not shown): the “hERG current change (%, negative = inhibition) at 10uM” value is -77.8%.
With `O=C(NCCCN1CCC(Cc2ccccc2)CC1)C1CCN(S(=O)(=O)N2CCC3(CC2)OCCO3)CC1`, the “hERG current change (%, negative = inhibition) at 10uM” value came to -42.7%.
On to `C[C@@]12CCC=C[C@H]1[C@H](c1ccc(C(F)(F)F)cc1)N(Cc1ccccc1)C2=O`, for which the “hERG current change (%, negative = inhibition) at 10uM” value was 12.2%.
As for `Cc1nnc(NC(=O)c2ccc(-c3ccc([N+](=O)[O-])cc3)o2)s1`, the “hERG current change (%, negative = inhibition) at 10uM” value was -11.7%.
Consider `COc1ccc(C(=O)Oc2cc(N)n(S(=O)(=O)c3ccccc3)n2)cc1`, for which the “hERG current change (%, negative = inhibition) at 10uM” value is given as -7.73%.
For the compound `CC1CN(C(=O)/C=C/c2ccccc2[N+](=O)[O-])CC(C)O1` (stereo not shown), the “hERG current change (%, negative = inhibition) at 10uM” value was -4.44%.
`O=C(Nc1cccc([N+](=O)[O-])c1)c1ccc2c(c1)OCCO2`: the “hERG current change (%, negative = inhibition) at 10uM” value was 11.9%.
On to `CN(Cc1ccon1)C(=O)C1CCC(=O)N(Cc2ccc(Cl)cc2)C1` (stereo not shown), for which the “hERG current change (%, negative = inhibition) at 10uM” value is -40.9%.
In the case of `CC(=O)Nc1ccc(S(=O)(=O)NC(C)c2ccccc2)cc1` (stereo not shown), the “hERG current change (%, negative = inhibition) at 10uM” value was determined as 13.2%.
As for `COc1cc(N2C(=O)c3ccccc3C2=O)c(Cl)cc1C(=O)OCC(=O)NCc1ccco1`, the “hERG current change (%, negative = inhibition) at 10uM” value was -56.1%.
Under `CC(C)=CCN1CCC(n2nccc2NC(=O)c2ccccc2Cl)CC1` stands -57.9%; under `COc1ccc(-n2nc(C(=O)NCC(=O)NCCCN3CCOCC3)c3ccccc3c2=O)cc1Cl`, -12.6%.
Consider `CC1CCN(CCCCOc2cccc(Br)c2)CC1.O=C(O)C(=O)O`, for which the “hERG current change (%, negative = inhibition) at 10uM” value was -69%.
Under `CC(C)N(C(=O)CSc1nc(COc2ccccc2)nc2ccccc12)C(C)C` stands -4.66%; under `CN1CCc2c(sc3nc(SCC(=O)NCc4ccco4)n(-c4ccccc4)c(=O)c23)C1`, -10.6%.
As to `COc1cc(/C=C2/C(=N)N3OC(C)=CC3=NC2=O)ccc1OC(=O)c1ccco1`, the “hERG current change (%, negative = inhibition) at 10uM” value is recorded as 29.8%.
As to `CS(=O)(=O)N1CCN(c2nc(-c3ccc(F)cc3)cs2)CC1`, the “hERG current change (%, negative = inhibition) at 10uM” value was -77.2%.
Regarding `CCOc1ccc(OCCCCNCCN)cc1.O=C(O)C(=O)O`, the “hERG current change (%, negative = inhibition) at 10uM” value was 5.79%.
Turning to `CCCN1CCC(=O)N(CCSc2ccc(OC)cc2)CC1`, the “hERG current change (%, negative = inhibition) at 10uM” value is recorded as -45.4%.
`CCC1(CC)NC(=O)N(CC(=O)OC(C)C(=O)Nc2ccccc2OC)C1=O` (stereo not shown): the “hERG current change (%, negative = inhibition) at 10uM” value amounted to 32.3%.
For `COC(=O)C1=NN(C(=O)c2ccc(C)cc2)C(O)(c2ccc(Cl)cc2)C1` (stereo not shown), the “hERG current change (%, negative = inhibition) at 10uM” value came out at -31.2%.
`COc1ccc(-c2nnc(SCC3CCCO3)n2C)cc1` (stereo not shown): the “hERG current change (%, negative = inhibition) at 10uM” value is 0.931%.
Under `Brc1c(CSc2nc3ccccc3o2)nc2ncccn12` stands -51.8%; under `Cc1cccc(NC(=O)c2cnn(-c3ccc(F)cc3)c2C2CCNCC2)c1C.Cl`, -9.71%; under `COc1ccc(OC)c(NC(=O)CCCNC(=O)c2ccc(Cl)cc2)c1`, -9.27%.
In the case of `CCOP(=O)(OCC)C(NS(=O)(=O)c1ccccc1)C(Cl)(Cl)Cl` (stereo not shown) it was 11.9%.
Regarding `O=S(=O)(c1cccs1)N1CCCc2cccc(O)c21`, the “hERG current change (%, negative = inhibition) at 10uM” value is on record as 7.34%.
On to `O=C(O)CCSc1nnnn1-c1ccccc1`, for which the “hERG current change (%, negative = inhibition) at 10uM” value is listed as -1.42%.
Under `COc1ccc2[nH]cc(C(=O)C(=O)N3CCCCC3)c2c1` stands 5.35%.
In the case of `CC(C)C(=O)N1CCN(c2nc(-c3ccc(Cl)cc3)cs2)CC1` it was -82.5%; in that of `O=C(c1ccc(CN2CCc3ccccc3C2)cc1)N1CCN(c2ccc(F)cc2)CC1`, -68.6%.
Consider `CCc1nc(N2CCNCC2)c(C#N)c2c1CSC(C)(C)C2`, for which the “hERG current change (%, negative = inhibition) at 10uM” value stood at 2.02%.
Consider `O=C(CSc1nc(=O)n(CCCN2CCOCC2)c2c1CCCC2)Nc1ccc(F)cc1F`, for which the “hERG current change (%, negative = inhibition) at 10uM” value is given as -22.6%.
Take `CCc1ccc(NC(=O)CCn2c(=O)oc3ccccc32)cc1`: the “hERG current change (%, negative = inhibition) at 10uM” value is -10.1%.
On to `O=C(CN1CCN(Cc2ccc(Cl)cc2)CC1)N/N=C/c1c[nH]c2ccccc12`, for which the “hERG current change (%, negative = inhibition) at 10uM” value is listed as -52.9%.
For `O=C(NCCc1ccc(C(F)(F)F)cc1)C1CC(=O)N(c2ccc3c(c2)OCCO3)C1` (stereo not shown), the “hERG current change (%, negative = inhibition) at 10uM” value is -2.97%.
In the case of `COc1ccccc1NC(=O)c1ccc(N2CC3CC(C2)c2cccc(=O)n2C3)c(NC(=O)c2cccnc2)c1` (stereo not shown), the “hERG current change (%, negative = inhibition) at 10uM” value was 6.33%.
Under `O=C(CC1SC(=O)N(c2ccccc2)C1=O)Nc1cccc2ccccc12` (stereo not shown) stands 11.7%.
As for `CCn1c(N2CCN(C(=O)NC3CCCCC3)CC2)nc2ccccc21`, the “hERG current change (%, negative = inhibition) at 10uM” value is recorded as -32.5%.
With `CCN(c1ccccc1)S(=O)(=O)c1ccc(C(=O)N(C)CCc2ccc(OC)c(OC)c2)cc1`, the “hERG current change (%, negative = inhibition) at 10uM” value is -13.8%.
In the case of `CCOC(=O)C1CCN(C(=O)c2cccc(S(=O)(=O)N3c4ccccc4CC3C)c2)CC1` (stereo not shown) it was -35.7%; in that of `S=C(NCc1cccnc1)Nc1cccc2ccccc12`, -9.3%; in that of `CN1CCN(CCCNC(=O)c2ccc(NC(=O)C3=CSCCO3)cc2)CC1`, 11.5%.
Consider `CN1CCCN(C(=O)c2ccc(Cl)s2)CC1`, for which the “hERG current change (%, negative = inhibition) at 10uM” value is on record as -93.3%.
Turning to `Cc1ccc(OCCn2c(=O)n(C)c3ccccc32)cc1`, the “hERG current change (%, negative = inhibition) at 10uM” value is -1.88%.
Under `COc1ccccc1NC(=O)C(C)N1CCN(C/C=C/c2ccccc2)CC1` (stereo not shown) stands -74.5%; under `CCOC(=O)C1(CCCc2ccccc2)CCN(C(=O)Cc2nonc2C)CC1`, -51.3%.
Consider `CC(Oc1ccccc1)C(=O)NC1CCN(Cc2ccccc2)CC1` (stereo not shown), for which the “hERG current change (%, negative = inhibition) at 10uM” value is listed as -26.8%.
For the compound `Cc1ccc(CN2C(=O)CCC2C(=O)NCCN(CC(C)C)CC(C)C)cc1` (stereo not shown), the “hERG current change (%, negative = inhibition) at 10uM” value is recorded as -13.4%.
Take `Cc1ccc2c(c1)cc(CN(Cc1ccc3c(c1)OCO3)C(=O)c1cnccn1)c1nnnn12`: the “hERG current change (%, negative = inhibition) at 10uM” value is -45.7%.
In the case of `CCCCN(C(=O)Nc1ccc(Cl)cc1)C1CCN(C(C)=O)CC1`, the “hERG current change (%, negative = inhibition) at 10uM” value is recorded as -46%.
`CC(C)(C)C(=O)O/N=C(\N)c1ccc([N+](=O)[O-])s1`: the “hERG current change (%, negative = inhibition) at 10uM” value amounted to 20.7%.
Under `Cc1ccc(-c2nc(C3CCCN(S(=O)(=O)c4ccc(C(F)(F)F)cc4)C3)no2)cc1` (stereo not shown) stands 15%.
Under `CCN(C(=O)COC(=O)c1cccnc1Nc1ccccc1F)C1CCS(=O)(=O)C1` (stereo not shown) stands -9.99%.
For the compound `COc1cc(OC)cc(C(=O)NC(C(=O)Nc2ccc3c(c2)OCCO3)C(C)C)c1` (stereo not shown), the “hERG current change (%, negative = inhibition) at 10uM” value was -11%.
Under `CN(C)CCOCCSc1ccc(Cl)cc1.O=C(O)C(=O)O` stands -37.3%.
`CC(C)CCN1CCN(Cc2ccc(N3CCNC3=O)cc2)CC1CCO` (stereo not shown): the “hERG current change (%, negative = inhibition) at 10uM” value is -20.1%.
`O=C(O)CCCCCNC(=O)CCn1cnc2ccccc2c1=O`: the “hERG current change (%, negative = inhibition) at 10uM” value was 5.02%.
Take `Cc1cc(C(=O)CSc2nnc(-c3ccc(Cl)cc3)n2C)c(C)n1CC1CCCO1` (stereo not shown): the “hERG current change (%, negative = inhibition) at 10uM” value is listed as 8.08%.
Turning to `COCCN(CCOC)C(=S)Nc1ccccc1Cl`, the “hERG current change (%, negative = inhibition) at 10uM” value is recorded as 6.62%.
For `CNC(=O)OCc1cccc(COC(=O)NC)n1.Cl`, the “hERG current change (%, negative = inhibition) at 10uM” value is 27.2%.
Under `Cc1[nH]c2ccccc2c1C(=O)C(=O)N1CC=C(c2ccccc2)CC1` stands -11.3%; under `Cc1ccc(C)c2[nH]c(=O)c(C(c3nnnn3Cc3ccccc3)N3CCc4ccccc4C3)cc12` (stereo not shown), -9.12%; under `CC1CCCN(C(=O)c2ccc(OC3CCN(CCc4ccccc4)CC3)cc2)C1` (stereo not shown), -58.1%.
On to `O=C(NCCN1C(=O)S/C(=C\c2cccnc2)C1=O)c1cccc(OC(F)F)c1`, for which the “hERG current change (%, negative = inhibition) at 10uM” value stood at -48.7%.
`Cc1ccc(CCNC(=O)CN(C)S(=O)(=O)c2ccc3c(c2)c(=O)n(C)c(=O)n3C)cc1`: the “hERG current change (%, negative = inhibition) at 10uM” value is reported as -11.7%.
On to `COc1ccc(CNc2cc(C)nc3ccc(OC)cc23)cc1`, for which the “hERG current change (%, negative = inhibition) at 10uM” value is reported as -72.8%.
Under `CC(Sc1ccc(Cl)cc1)C(=O)NCC(c1ccco1)N1CCCCC1` (stereo not shown) stands -54.1%; under `Cc1cc(C)n(-c2nc3c(c(=O)[nH]c(=O)n3C)n2CC(O)COc2ccc(Cl)cc2Cl)n1` (stereo not shown), -3.56%.
As for `CCN(CC)C(=O)C1CCCN(Cc2cccc(F)c2)C1` (stereo not shown), the “hERG current change (%, negative = inhibition) at 10uM” value is 7.43%.
Regarding `CN1C(C(=O)NCc2ccco2)CC2Cn3c(nc4cc5ccccc5cc43)C21` (stereo not shown), the “hERG current change (%, negative = inhibition) at 10uM” value is -38.6%.
On to `COCCCNC(=S)Nc1cccc(S(=O)(=O)NC2=NCCC2)c1`, for which the “hERG current change (%, negative = inhibition) at 10uM” value is given as 36.7%.
Under `COc1cc(/C=C(\C#N)C(=O)Nc2ccccc2F)ccc1OCCN1CCOCC1` stands -64.6%.
Under `O=C(NC1CCCC1)C(NS(=O)(=O)c1cccc2nsnc12)c1ccccc1` (stereo not shown) stands -10.5%; under `CSc1cccc(NC(=S)N(CCC(C)C)C2CCN(C(C)=O)CC2)c1`, -23.3%.
With `O=C(N/N=C/c1cccs1)c1cncc(Br)c1`, the “hERG current change (%, negative = inhibition) at 10uM” value is -10.1%.
As for `C/C(=N\NC(=O)c1ccc(N(C)C)cc1)c1ccc(C)c(C)c1`, the “hERG current change (%, negative = inhibition) at 10uM” value is recorded as -14.5%.
Consider `O=C(OCC(=O)N1CCN(C(=O)c2ccco2)CC1)c1cn(-c2ccccc2)nc1-c1ccccc1`, for which the “hERG current change (%, negative = inhibition) at 10uM” value is given as -67%.
